# From PubChem BioAssay AID720517 (National Center for Advancing Translational Sciences (NCATS), 2013)
# Records with an inconclusive call do not appear. The source made the active and inactive calls. The call rests on the fitted dose curve; in most records, active means well fitted activation curve with a large enough effect; inconclusive means small, poorly fitted or top-dose-only effect; inactive means flat fitted curve, though single readings scatter.
# Assay: qHTS for Inhibitors of Cell Surface uPA Generation: FP59 Counterscreen for Cherry-picked Compounds; further: 0% is about no effect
# Details: FP59 anthrax toxin cytotoxicity counterscreen, cells; series mostly up to 115 µM; activity (protection from FP59): at the top concentration
row,Compound,activity (protection from FP59)
1,COc1cc(SC)ccc1C(=O)OCc1nc2ccsc2c(=O)[nH]1,-1.26% (inactive)
2,C#CCN1C=C(C(=O)OCC)C(C)NS1(=O)=O (centres undefined),-1.31% (inactive)
3,CCOC(=O)Cc1csc(NC(=O)Nc2cccc(OC)c2)n1,-1.49% (inactive)
4,COc1ccc(CN2CCNC(=O)C2CC(=O)NCC2CCOCC2)cc1C (centres undefined),-1.4% (inactive)
5,CCNC(=S)NNC(=O)C(c1ccccc1)c1ccccc1,-1.4% (inactive)
6,COc1cc(C2/C(=C(\O)c3ccc4c(c3)CC(C)O4)C(=O)C(=O)N2CC2CCCO2)cc(OC)c1OC (centres undefined),-1.41% (inactive)
7,CC(C)OC(=O)Nc1ccc(-c2ccc(NC(=O)OC(C)C)cc2Cl)c(Cl)c1,-1.28% (inactive)
8,Cc1ccc2sc(NNC(=O)c3ccc4c(c3)OCCO4)nc2c1C,6.76% (inactive)
9,O=C1[C@H]2[C@@H](c3ccc(F)cc3)N3C(=O)N(c4cccc(F)c4)C(=O)[C@@]3(Cc3ccc(Cl)cc3)[C@H]2C(=O)N1C1CCCCC1,-0.34% (inactive)
10,COCc1c(C(=O)Nc2nc(C)cs2)oc2ccccc12,-1.52% (inactive)
11,CCOc1ccc(C(=O)NCC(=O)N2CCN(C/C=C/c3ccccc3)CC2)cc1OCC,-1.41% (inactive)
12,COc1ccc(N2CCN(S(=O)(=O)c3ccc4c(c3)NC(=O)CS4)CC2)cc1,-1.35% (inactive)
13,Cc1ccc(C(CC(=O)N2CCCC2)c2ccccc2)c(O)c1 (centres undefined),-0.648% (inactive)
14,CCCS(=O)(=O)c1ccc(COC(=O)Cc2ccc([N+](=O)[O-])cc2)cc1,-0.901% (inactive)
15,Cc1ccc(NC(=O)CS(=O)Cc2nc(-c3ccc(C)cc3)oc2C)cc1 (centres undefined),-0.34% (inactive)
16,Clc1ccc(-c2nc3ccccn3c2CN2CCSCC2)cc1,1.45% (inactive)
17,Cc1cnc(CNC(=O)C2CCC(=O)N(CCc3cccc(F)c3)C2)[nH]1 (centres undefined),-1.19% (inactive)
18,O=c1[nH]c2ccccc2cc1CN(CC1CCCO1)S(=O)(=O)c1ccccc1 (centres undefined),-1.45% (inactive)
19,CC1CCCC(NC(=O)CNC(=S)N(Cc2ccccc2)Cc2cccs2)C1C (centres undefined),7.33% (inactive)
20,CC(OC(=O)c1cccc(-n2cnnn2)c1)C(=O)Nc1ccc(F)c(F)c1F (centres undefined),-1.35% (inactive)

row,Compound,activity (protection from FP59)
1,C=CCc1cc(S(=O)(=O)c2ccc(O)c(CC=C)c2)ccc1O,0.647% (inactive)
2,COc1ccc(Cc2nnc(Nc3ccc(C)cc3)o2)cc1OC,-1.17% (inactive)
3,Cc1nc(NC(=O)CSc2nnc(C3CC3)n2C)sc1C(=O)N(C)C,-1.35% (inactive)
4,NC(=O)CC(NC(=O)Cc1cccc2ccccc12)c1ccc(N2CCN(c3ccccc3)CC2)c([N+](=O)[O-])c1 (centres undefined),-0.718% (inactive)
5,CC(C)(C)S(=O)(=O)N1C[C@H]2CC/C=C\C/C(c3ccccc3)=C\2[C@@H]1CCO,0.45% (inactive)
6,Cc1nc(N2CCN(c3ccc(Cl)cc3)CC2)[nH]c(=O)c1C,-0.777% (inactive)
7,CC(=O)c1cccc(NC(=O)N2C3CCC2CC(O)(c2cccnc2)C3)c1 (centres undefined),-1.35% (inactive)
8,COC(=O)c1c(NC(=O)c2c(OC)cccc2OC)sc2c1C(C(=O)OC)CC2 (centres undefined),12.7% (inactive)
9,O=C(CCc1ccccc1)NNC(=O)c1cccc(F)c1,-1.48% (inactive)
10,OC(COc1ccc(Br)cc1)CN1CCN(c2ccccc2)CC1 (centres undefined),-1.32% (inactive)
11,Cc1noc(C)c1COc1ccc(C(=O)N2CCN(S(=O)(=O)c3ccc(Cl)cc3)CC2)cc1,-1.01% (inactive)
12,CCC(NC(=O)Cc1c(C)c2c(cc(C)c3c(C)c(C)oc32)oc1=O)C(=O)O (centres undefined),-1.44% (inactive)
13,CCOCCCn1c(SCC(=O)Nc2oc(C)c3c(C)n[nH]c(=O)c23)nc2ccccc2c1=O,-1.53% (inactive)
14,Cc1cc(C)c(S(=O)(=O)N2CCCOC2CNC(=O)C(=O)NCc2cccs2)c(C)c1 (centres undefined),-1.06% (inactive)
15,COc1ccc(CC(=O)Nc2nc(C)cs2)cc1OC,-1.52% (inactive)
16,COc1ccc(NC(=O)c2cccnc2N2CCOCC2)cc1,-1.54% (inactive)
17,COc1ccc(CC(=O)NNS(=O)(=O)c2ccccc2[N+](=O)[O-])cc1OC,-1.49% (inactive)
18,O=C(Nc1ccc(NC(=O)c2ccco2)c(Cl)c1)c1ccccc1,-1.41% (inactive)
19,CCOc1ccccc1C(=O)NC1CCN(CC(=O)Nc2cc(OC)ccc2OC)CC1,-0.0735% (inactive)
